High-throughput results: PubChem, Sanford-Burnham Center for Chemical Genomics
Shown are actives, neighbours in structure and some others; about 4.1% of the full set was active somewhere.
tim10-1 inh – tim10-1 yeast growth inhibition. S. cerevisiae tim10-1 ts strain growth, BacTiter-Glo, 24 h. inhibition, % at 20 µM. hit rate 2.2% among 330,000. AID 463190;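 active = inhibition of at least 40%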;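 also: mutant grown at 25 °C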
tim23-1 inh – tim23-1 yeast growth inhibition | S. cerevisiae tim23-1 growth, BacTiter-Glo luminescence, 24 h | inhibition, % at 20 µM | hit rate 1.3% among 330,000;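 active = growth inhibition of the mutant yeast at or above 50%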;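 also: temperature-sensitive mutant grown at 25 °C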
NALP3 yeast inh – inhibitors of NALP3 inflammasome in yeast. Yeast reconstituted NLRP3/ASC/caspase-1, beta-gal luminescence, 24 h. inhibition, % at 10 µM. hit rate 0.39% among 330,000;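 active = inhibition of 50% or more; inactive = inhibition below 50%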
TIM10 inh – inhibits growth of TIM10 yeast strain; S. cerevisiae TIM10 strain growth, BacTiter-Glo luminescence, 24 h; inhibition, % at 10 µM; hit rate 1.4% among 330,000; AID 463195;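 active = inhibition of 40% or more at the single tested concentration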;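 also: wild-type TIM10 isogenic control strain grown at permissive 25 °C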
NALP1 yeast inh – NALP1 inhibition | S. cerevisiae NALP1/ASC/caspase-1 growth, X-gal OD620, 72 h | inhibition, % at 10 µM | hit rate 0.61% among 280,000 | AID 2071; in the data active = inhibition mostly above about 24%, no sharp cut-off; inactive = mostly below about 32%
tim10-1 confirm – tim10-1 yeast growth inhibition, confirmed; shares compounds with tim10-1 inh; S. cerevisiae tim10-1 ts strain growth, BacTiter-Glo, 24 h; inhibition, % at 20 µM; hit rate 56% among 7,400; AID 463213;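 active = inhibition of yeast growth at or above a set limit in either of two repeat tests at 20 µM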;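 also: tim10-1 mutant grown at permissive 25 °C to find synthetic lethal compounds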
TIM10 conf – confirmation of TIM10 yeast growth inhibitors | inhibition, % at 10 µM | AID 463215 | hit rate 63% among 4,600 | shares compounds with TIM10 inh | S. cerevisiae tim10 strain growth, BacTiter-Glo luminescence, 24 h;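 active = inhibition of yeast growth at or above a set limit in either of two replicates at 10 µM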; also: this counterscreen used the strain with wild-type TIM10
tim23-1 conf – tim23-1 yeast growth inhibition, confirmed; shares compounds with tim23-1 inh; hit rate 83% among 4,400; inhibition, % at 20 µM; S. cerevisiae tim23-1 growth, BacTiter-Glo luminescence, 24 h;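 active = inhibition above about 39% in either of two replicate wells at 20 µM, limit read from the data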;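 also: temperature-sensitive tim23-1 mutant grown at 25 °C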
Numbers stand for hits; – = inactive; · = not tested or not shown.

SMILES	tim10-1 inh	tim23-1 inh	NALP3 yeast inh	TIM10 inh	NALP1 yeast inh	tim10-1 confirm	tim23-1 conf	others
CCCCNC(=O)c1ccc(/C=C2\Oc3ccccc3N(C)C2=O)cc1	–	–	–	–	–	·	·
S=C(N/N=C/c1ccc2c(c1)OCO2)NC1CC2CCC1C2 (stereo unspecified)	–	–	–	–	–	·	·
NCCC(=O)NC[C@H]1O[C@@H](n2cnc3c(N)ncnc32)[C@H](O)[C@@H]1O	–	–	·	–	·	·	·
Cc1ccc(N=c2ssnc2Cl)cc1	64	66	–	–	–	63	90
CCOC(=O)c1c(N)sc2c(O)c(Br)ccc12	50	52	–	53	–	50	–	TIM10 conf=47
CC1CCCCC1NC(=O)/C(C#N)=C/c1ccccc1F (stereo unspecified)	89	84	–	85	–	87	84	TIM10 conf=88
C#Cc1cccc(NC(=O)c2ccc(Cl)cc2Cl)c1	53	68	–	59	–	43	61	TIM10 conf=52
Cc1cccc(OCC(=O)O/N=C(\N)Cc2ccc(Cl)cc2)c1	57	75	–	72	·	40	70	TIM10 conf=84
N/C(CC(=O)Nc1ccc(F)c(Cl)c1)=N\OC(=O)c1cccs1	54	73	–	81	–	37	83	TIM10 conf=86
O=C(NCCN1CCCC1)c1ccc(Cl)cc1Cl	–	–	–	–	–	·	·
Cc1ccc(NC(=O)C2CCCC2)cc1S(=O)(=O)N1CCOCC1	–	–	–	–	·	·	·
N/C(=C\C(=O)c1cc(Cl)ccc1O)C(Cl)(Cl)Cl	40	73	–	42	–	48	–	TIM10 conf=–
Cc1oc(=O)c(NC(=O)c2ccccc2)cc1C(=O)c1ccccc1	62	57	–	53	–	61	60	TIM10 conf=55
COc1ccc(O)c(-c2cc(-c3ccc(F)cc3)n[nH]2)c1	49	63	–	–	–	–	72
COc1ccc(OC)c(NC(=O)C2CC(=O)N(Cc3ccco3)C2)c1 (stereo unspecified)	–	–	–	–	·	·	·
CCC(C)c1ccc(NC(=S)NCc2cccs2)cc1 (stereo unspecified)	56	53	–	54	–	55	55	TIM10 conf=44
CC1=CC(=O)C=C(C)C1=NOc1ccccc1[N+](=O)[O-]	78	66	–	72	–	76	83	TIM10 conf=–
COc1ccc(NC(=O)N2CCCC(c3nc(-c4ccc(OC)cc4)no3)C2)cc1 (stereo unspecified)	–	–	–	–	–	·	·
CCOc1ccc(NC(=O)COc2cccc3c2CCN(Cc2cccnc2)C3=O)cc1	–	–	–	–	–	·	·
COc1ccc(C2CC(c3ccccc3)=NN2C(=S)Nc2ccccc2)cc1 (stereo unspecified)	–	–	–	–	–	·	·
Cc1ccc(S(=O)(=O)/N=C2\C=C(Nc3ccc(O)cc3)C(=O)c3ccccc32)cc1	64	51	–	–	·	74	70
N#CC(c1ccc(Cl)cc1)c1ccc2c(C(F)(F)F)cc(C(F)(F)F)nc2n1 (stereo unspecified)	71	62	–	64	–	49	60	TIM10 conf=54
O=C1C(c2ccccc2)=[N+]([O-])c2ccccc21	58	61	–	55	·	47	–	TIM10 conf=53
Cc1cccn2c(=O)c(C=O)c(N3CCCCCC3)nc12	46	58	–	–	–	43	46
Cc1nn(-c2ccccc2)c(C)c1C(=O)OCC(=O)NC12CC3CC(CC(C3)C1)C2	42.8	61.9	–	53.6	–	48.8	53.6	TIM10 conf=34.2
SMILES	tim10-1 inh	tim23-1 inh	NALP3 yeast inh	TIM10 inh	NALP1 yeast inh	tim10-1 confirm	tim23-1 conf	others
O=C(NC(=S)N1CCN(c2ccc(F)cc2)CC1)C12CC3CC(CC(C3)C1)C2	–	–	–	–	–	·	·
COc1cccc(CN(C(=O)c2cc3ccccc3oc2=O)C2CCS(=O)(=O)C2)c1 (stereo unspecified)	–	–	–	–	–	·	·
COc1ccccc1N1CCN(/N=C/c2ccccc2C(=O)O)CC1	–	–	–	–	–	·	·
COc1cccc(NC(=O)CN(C)C(=O)CNC(=O)c2ccc3ccccc3c2)c1	–	–	–	–	·	·	·
N#Cc1c(N2CCCC2)nc(N)c2c(N)nc(N3CCCC3)cc12	60	81	–	43	–	54	89	TIM10 conf=31
CN(C(=O)CN1C(=O)c2cccc(N)c2C1=O)C1CCCCC1	–	–	–	–	·	·	·
Cc1ccc(/C=C(\C#N)C(=O)NCC2CCCO2)o1 (stereo unspecified)	–	–	–	–	–	·	·
CC(=O)C(=Cc1cn(-c2ccccc2)nc1-c1ccccc1)C(C)=O	67	82	–	57	–	68	83	TIM10 conf=53
O=[N+]([O-])c1ccc(-c2ccc(C=Nc3cccc4ccccc34)o2)cc1	–	–	–	–	–	·	·
COc1ccc(C/C(N)=N/OC(=O)c2cccs2)cc1	46	85	–	77	–	63	80	TIM10 conf=74
O=C1CN(S(=O)(=O)c2ccccc2)CCN1	–	–	–	–	·	·	·
Nc1ccc(C#Cc2ccc3sc4ccccc4c(=O)c3c2)cc1	–	–	–	–	·	·	·
Cc1cc(C)c(OCC(=O)Nc2nc3ccccc3[nH]2)c(C)c1	–	–	–	–	–	·	·
N#C/C(=C\c1cc2c(cc1Br)OCO2)C(=O)NCC1CCCO1 (stereo unspecified)	67	87	–	65	–	67	78	TIM10 conf=72
Cc1ccc(CS(=O)(=O)c2ncc(Cl)c(C(=O)Nc3ccc(OC(F)F)cc3)n2)cc1	44	65	–	–	–	–	52
CCOc1ccc(S(=O)(=O)N2CCC(C(=O)NC3CC3)CC2)cc1C	–	–	–	–	–	·	·
CCOc1ccc(-c2noc(CCCC(=O)NCC3CCCO3)n2)cc1OC (stereo unspecified)	–	–	–	–	–	·	·
FC(F)(F)c1cccc(NC(=S)NC(c2ccccc2)c2ccccc2)c1	·	·	·	·	–	·	·
CCOc1cc2c(C#N)c(N3CCCC3)nc(N)c2c(N)n1	–	–	–	–	·	·	·
O=C(CSc1ncnc2c1nnn2Cc1ccccc1)NC1CCCC1	–	–	–	–	–	·	·
CCn1c(=O)n(CC)c2cc(N3CCCC3)c(NC(=O)c3ccccc3)cc21	–	–	–	–	–	·	·
CC1(C)CC(=O)C=C(NC2=CC3OC(c4ccccc4)OCC3OC2=O)C1 (stereo unspecified)	68.3	59.5	–	59.3	–	58.0	56.0	TIM10 conf=–
O=C(NC12CC3CC(CC(C3)C1)C2)C12CC3CC(C1)CC(n1cnc(Cl)n1)(C3)C2	65	60	–	46	–	53	50	TIM10 conf=46
COc1ccc(CN2C(=NC(=O)C3CCCO3)SC3CS(=O)(=O)CC32)cc1OC (stereo unspecified)	–	–	–	–	–	·	·
COC(=O)c1sccc1NC(=O)COc1ccc(F)cc1Cl	–	–	–	–	–	·	·
